proKLK7 act: proKLK7 zymogen activators, primary screen, biochemical, fluorescence intensity; AID 652039, 2013; activation, % at 7 µM; Kallikrein-7 (Homo sapiens), P49862; 370,000 tested, 0.9% active; purified proKLK7, EDANS-DABCYL substrate fluorescence; 100% is mature enzyme control, 0% vehicle;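 active means activation above the mean of all tested compounds plus 3 SD, computed per campaign excluding outliers beyond control limits, cut at about 13% in these data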
Target sequence (P49862 whole entry, looked up): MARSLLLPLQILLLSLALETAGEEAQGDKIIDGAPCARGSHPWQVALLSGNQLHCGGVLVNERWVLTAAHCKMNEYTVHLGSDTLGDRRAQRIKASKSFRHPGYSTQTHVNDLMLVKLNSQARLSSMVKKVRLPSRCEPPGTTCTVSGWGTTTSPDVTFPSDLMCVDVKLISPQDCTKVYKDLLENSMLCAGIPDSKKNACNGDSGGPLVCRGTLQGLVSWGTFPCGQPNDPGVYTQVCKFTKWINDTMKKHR
DSG3 Ab inh: inhibitors of pemphigus antibody binding to DSG3, primary screen, biochemical, bead-based, flow cytometry, scFv-GFP | DSG3-coupled beads, scFv-anti-DSG3-GFP binding; stronger effect = lower value | Desmoglein-3 (Homo sapiens), P32926 | binding (percent of control), % at 10 µM | 310,000 tested, 0.48% active;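 active means binding more than 3 SD below its plate's average and above zero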;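 further: hits lower antibody fragment binding to DSG3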
ADAM17 inh: ADAM17 inhibitors, primary screen, biochemical, QFRET | 370,000 tested, 0.83% active | inhibition, % at 6.95 µM | recombinant ADAM17, EDANS/DABCYL FRET peptide cleavage;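 active means inhibition above the mean of compounds lying between control limits plus 3 SD, set per campaign, cut at about 8.5% in these data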;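 further: 0% = DMSO-only wells as the low control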
rCAG binder: binders of r(CAG) RNA repeats, primary screen, biochemical, fluorescence. r(CAG) RNA repeat, TO-PRO-1 dye displacement fluorescence. inhibition, % at 3 µM. 370,000 tested, 1.3% active;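 active means inhibition above the plate cutoff, the mean of all test compounds on that plate plus 3 SD, cut at about 35% in these data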;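 further: 0% = DMSO alone and 100% = 100 µM mitoxantrone as full dye displacement; higher means more dye released from RNA so lower well fluorescence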
ADAM10 inh: human ADAM10 inhibitors, primary screen, biochemical, QFRET, HTS; recombinant ADAM10, EDANS/DABCYL FRET peptide cleavage, 3 h; Disintegrin and metalloproteinase domain-containing protein 10 (Homo sapiens), O14672; 370,000 tested, 0.62% active; inhibition, % at 7 µM;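 active means inhibition above a per-campaign cutoff equal to the mean of compounds falling between control-based bounds plus 3 SD, cut at about 20% in these data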;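 further: 0% = DMSO wells while the 100% control is not disclosed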
MPTP block: mitochondrial permeability transition pore inhibitors, primary screen, biochemical, isolated mouse mitochondria, absorbance; AID 602449, 2012; 360,000 tested, 1.4% active; inhibition, % at 10 µM; Ca2+ swelling absorbance, 30 min;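 active means inhibition of 50% or more, scaled per plate between neutral and stimulator controls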;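 further: 0% = DMSO wells given calcium and 100% = 1 mM EGTA wells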
proKLK7 act conf: proKLK7 zymogen activators, confirmation, biochemical, fluorescence intensity, triplicate; shares compounds with proKLK7 act; purified proKLK7, EDANS-DABCYL substrate fluorescence; scaled: vehicle 0, mature enzyme 100; activation, % at 7 µM; 3,200 tested, 68% active; AID 686949, 2013;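 active means activation, as change over the incubation, above the mean of all tested compounds plus 3 SD, cut at about 13% in these data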
EDANS-DABCYL int: EDANS-DABCYL substrate optical interference, artefact control for kallikrein-7 zymogen activator project, biochemical, fluorescence intensity, high throughput; shares compounds with proKLK7 act; no enzyme, 4 h; solvent 0%, active enzyme control 100%; activation, % at 7 µM; 3,200 tested, 80% active; AID 686952, 2013;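 active means activation above the all-compound mean plus 3 SD, ignoring values outside control-based bounds, cut at about 4.8% in these data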;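 further: value is the 4 h activation minus the activation read at time zero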
EDANS interf: optically interferes with EDANS-DABCYL fluorescence, kallikrein-7 activator counter-screen. 250 tested, 20% active. EC50, µM. EDANS-DABCYL peptide fluorescence interference, no enzyme. shares compounds with proKLK7 act;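 active means compounds that raise the fluorescence signal in this interference counterscreen, with EC50 at or below 10 µM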;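 further: intact quenched peptide substrate alone read at 355 nm excitation and 520 nm emission; signal is fluorescence gain from T0 to T4 after four hours at room temperature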
Numbers without * were called inactive; i = inactive; ? = inconclusive; . = no result shown. The list is not random: actives were taken first. Their share in the collection is about 4.7%.

SMILES	proKLK7 act	DSG3 Ab inh	ADAM17 inh	rCAG binder	ADAM10 inh	MPTP block	proKLK7 act conf	EDANS-DABCYL int	others
Cn1c(=O)c2cc(NC(=S)NC3CC3)ccc2n1Cc1ccccc1	16*	.	-235	4	i	0	10	14*
COc1ccc(OC)c(/C=C/C(=O)OCC(=O)N2C(C)CCCC2C)c1 (stereo not given)	13*	93	-52	-2	-204	0	13*	15*
O=c1oc2cc(O)ccc2c2c1CCCC2	58*	100	i	3	i	7	60*	70*
O=c1[nH]cnc2nc(-c3ccccc3)c(-c3ccccc3)nc12	29*	99	-387	4	i	0	29*	30*
COc1ccc(OC)c(NC(=O)C(CC(=O)O)Cc2ccc(Cl)cc2)c1 (stereo not given)	0	.	-1	12	-2	-1	.	.
COc1ccc(NC(=S)NC(NC(=O)CCl)C(Cl)(Cl)Cl)c([N+](=O)[O-])c1 (stereo not given)	.	90	.	.	.	9	.	.
COc1cc2c3nnc(-c4ccccc4)c-3cn(Cc3ccc(F)cc3)c2cc1OC	28*	90	-220	23	i	14	-28	-25
CCOC(=O)CC1(O)CSc2nc(N)cc(=O)n21 (stereo not given)	1	.	2	3	1	.	.	.
CC(C)N1CC=C2C(C#N)=C(N)C(C#N)(C#N)C(c3ccccc3)C2C1 (stereo not given)	16*	.	-179	-31	i	1	29*	28*
Cc1cccn2c(=O)c3cc(C(=O)NCC4CCCO4)c(=N)n(CC4CCCO4)c3nc12 (stereo not given)	145*	.	i	2	i	-2	33*	42*
Nc1cccc2c1C(=O)N(C(=O)c1cccc(S(=O)(=O)N3CCCC3)c1)C2=O	32*	93	-116	2	-390	0	190*	196*
O=C1NC(=O)/C(=C/c2ccco2)N1	0	106	-6	0	-7	0	.	.
CCC1(C)Cc2ccccc2-c2nc(NCCCO)[nH]c(=O)c21 (stereo not given)	33*	96	i	-2	i	2	-56	-58
Cc1ccccc1-c1nn(-c2ccc(F)cc2F)cc1CNCCN(C)C	0	109	-2	-1	7	25	.	.
CC(=O)Nc1ccc(-c2csc(NC(=O)C3CSC4(C)CCC(=O)N34)n2)cc1 (stereo not given)	0	98	-14	13	-25	-3	.	.
COc1ccc(CNC(=O)COc2cc3c(c4oc(=O)cc(C)c24)CCC(C)(C)O3)cc1OC	0	100	-42	-1	-141	0	.	.
COc1ccc(C=CC(=O)c2c(N)n(C)c(=O)n(C)c2=O)cc1	1	.	-5	2	-14	.	.	.
COC(=O)C1=C(C)N(CCCC(=O)O)C(=O)NC1c1cc2c(cc1[N+](=O)[O-])OCO2 (stereo not given)	13*	103	-26	11	-86	0	13*	14*
O=C(Nc1nnc(CC2=CCCCC2)s1)c1cccs1	1	?	-6	-1	3	-2	.	.
Cc1ccc(-c2nc3ccccn3c2Nc2ccccc2)o1	28*	134	i	-1	i	0	63*	68*
O=C(Nc1ccc(Cl)cc1)Nc1ccc2c(c1)OCO2	0	109	-7	2	-1	33	.	.
Cc1oc2c(O)c(O)ccc2c(=O)c1-c1ccccc1	1	102	-1	8	-6	-1	.	.
COc1ccc(C2Nc3ccccc3C(=O)N2NS(=O)(=O)c2ccccc2)c(OC)c1 (stereo not given)	18*	108	-91	7	-218	0	35*	32*
CCc1c(O)nc(SCC(=O)Nc2ccc(OC)cc2)n(C2CCCCC2)c1=O	0	103	-1	10	1	4	.	.
CC1CCCCC1NC(=O)c1cc2c(=O)n3ccccc3nc2n1C (stereo not given)	41*	105	i	1	i	0	6	4
SMILES	proKLK7 act	DSG3 Ab inh	ADAM17 inh	rCAG binder	ADAM10 inh	MPTP block	proKLK7 act conf	EDANS-DABCYL int	others
COCc1cc(N2CCNC[C@H]2C)ccc1N1CCN(Cc2ccccc2)[C@@H](C)C1	0	.	-4	6	-18	.	.	.
CCCc1nc2ccc(C(=O)OC)cn2c1Cc1cccc(F)c1	-1	.	-13	5	-39	0	.	.
O=C(C(=Cc1ccc(F)cc1)C(=O)c1ccccc1)c1ccccc1	0	.	1	4	-9	-1	.	.
CCN(CC)CCCNc1cc(C)c(C#N)c2nc3ccccc3n12	69*	101	i	3	i	0	38*	40*
CCC(CC)CC1CN2CCc3cc(OC)c(OC)cc3C2CC1(O)CC (stereo not given)	30*	102	-77	-2	-339	0	20*	17*	EDANS interf=>70
Oc1cnc2ccccc2c1CN1CCOCC1	15*	92	-71	-2	-222	-1	5	6.9*
COc1ccc2c(OC)c3ccoc3nc2c1OC	27*	99	i	0	i	-1	31*	62*
CC[C@@H](NS(=O)(=O)c1ccc(C)cc1)C(=O)Oc1ccc2c3c(c(=O)oc2c1)CCC3	241*	95	i	4	i	36	534*	473*
Cc1cccn2c(=O)c3cc(C(=O)N4CCOCC4)n(C)c3nc12	20*	98	-159	-7	i	0	46*	35*	EDANS interf=>70
CCc1cc(=O)oc2c3c(cc(OCC(=O)NCCCCCC(=O)O)c12)OC(C)(C)CC3	30*	102	i	7	i	0	57*	64*
COc1cc(C)c(CN2CCN(S(=O)(=O)c3ccc(Cl)s3)CC2)cc1OC	1	.	1	1	6	0	.	.
COC(=O)C1=C(C)N(CC(C)C)C(=S)NC1c1cccc(Br)c1 (stereo not given)	0	.	2	1	10	.	.	.
O=C(CC(=O)N1CCOCC1)N1CCOCC1	1	113	0	4	5	-3	.	.
COc1ccc(-c2cc(NC(=O)Cc3c(C)[nH]c4ccccc34)ccc2Nc2cccnc2)cc1OC	-1	.	4	16	10	.	.	.
O=c1oc2c(O)cccc2cc1-c1nc2ccccc2[nH]1	46*	89	i	-251	i	1	75*	67*
